Results: PubChem BioAssay (NCI)
About 79,000 compounds went through this panel and 15% of them were active in at least one assay; those are over-represented in the sample as a whole. A number with no mark means an inactive call. Activity calls are given as the source filed them. Cut-off read from the data, not from the text of the source: active = growth inhibition above about 70%; inactive = the rest. Where a SMILES comes first, the peptide text is derived from it. Bridges are numbered along the chain shown (N, C = ends). [ ]: non-standard residue; d: D form. The star is where a group is joined. ξ: configuration not given here. PhAc = O=C(Cc1ccccc1)*; ξP = O=C(O)C1CCCN1

How the values were obtained:
[1] = NCI Yeast Anticancer Drug Screen. Data for the rad50 strain (AID 155);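 note: 0% = growth of vehicle-only cultures of the same strain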; conditions: S. cerevisiae rad50 strain growth inhibition; at 50.0 µM; hits give high values
How it was run: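 Cells are treated with compound, grown, and their growth is then scored against vehicle-only cultures of the same repair-deficient yeast strain.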

[2] = NCI Yeast Anticancer Drug Screen. Data for the mec2-1 strain (AID 157); conditions: S. cerevisiae mec2-1 strain, at 50.0 µM, hits give high values
How it was run: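 Cells of the genetically defined mec2-1 yeast strain are incubated with test compound. Inhibition of growth is calculated against vehicle-treated controls.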

[3] = NCI Yeast Anticancer Drug Screen. Data for the sgs1 mgt1 strain (AID 161);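 note: 0% = growth of cultures given vehicle only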; conditions: S. cerevisiae sgs1 mgt1 strain, at 50.0 µM, hits give high values
How it was run: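 Test agents were incubated with a DNA-repair-mutant yeast strain. Growth was then read and compared against vehicle-treated controls.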

[4] = NCI Yeast Anticancer Drug Screen. Data for the cln2 rad14 strain (AID 165);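 note: 0% = growth equal to vehicle treated cultures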; conditions: S. cerevisiae cln2 rad14 strain, at 50.0 µM, hits give high values
How it was run: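 The screen exposed genetically defined yeast (cln2 rad14) to test compounds and scored growth inhibition relative to vehicle-treated controls.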

[5] = NCI Yeast Anticancer Drug Screen. Data for the bub3 strain (AID 167); conditions: S. cerevisiae bub3 mutant strain, at 50.0 µM, hits give high values
How it was run: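 Part of a panel of yeast mutants defective in DNA damage repair or cell cycle regulation. Each strain is grown with compound, and inhibition is calculated relative to solvent-treated cultures.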

[6] = NCI Yeast Anticancer Drug Screen. Data for the mlh1 rad18 strain (AID 175); conditions: S. cerevisiae mlh1 rad18 strain growth inhibition; at 50.0 µM; hits give high values
How it was run: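 Compound-treated yeast growth, normalised to vehicle controls. Strain bears defined DNA repair mutations.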

| SMILES | growth inhibition [1] | growth inhibition [2] | growth inhibition [3] | growth inhibition [4] | growth inhibition [5] | growth inhibition [6] |
| --- | --- | --- | --- | --- | --- | --- |
| O=C(O)c1cc(=O)[nH]c(=O)[nH]1 | -17.6% | 0.05% | -14.9% | 7.05% | -6.5% | -21.2% |
| CCOC(=O)C(=CN(C)c1ccc([N+](=O)[O-])cc1)C(=O)OCC | 0.15% | 6.65% | 15.6% | 12.1% | 24.4% | 15.5% |
| ClCCCN1CCN(CCCCl)CC1 | 80.2% (active) | 70% (active) | 85% (active) | 62.1% | 80.5% (active) | 7.75% |
| Cc1cc2nc(C(C)(C)O)[nH]c2cc1C | 0.2% | -4.8% | 2.8% | 8.2% | 1.6% | 13.2% |
| CCCC(=O)OCC(COC(=O)CCC)OC(=O)CCC | -26.8% | -8.35% | -17.4% | 24.6% | 4.9% | 7.1% |
| O=C(C[n+]1cc(Br)cc(Br)c1)c1ccc2ccccc2c1 | 27.2% | 3.45% | 7.7% | 11.8% | 20.2% | 43.6% |
| O=C1CC2(CC(=O)N1CCc1c[nH]c3ccccc13)OCCO2 | -1.35% | 9.05% | 10.1% | -0.5% | 20.6% | -6.15% |
| O=[N+]([O-])c1ccc(CS(=O)(=O)c2cccs2)o1 | 39% | 12.8% | 19.1% | -6.25% | 19.5% | 16.6% |
| CCCOC(=O)C(O)c1ccc(C)cc1 (stereo unspecified) | -1.5% | -11.8% | 12.9% | -3.75% | 5.7% | -14.7% |
| Cn1c(=O)c2[nH]c(SCCc3ccccc3)nc2n(C)c1=O | 0.65% | 0.05% | 6.15% | -39.1% | 10.3% | -2.75% |
| C=C1/C=C/C=C(/C)C(=O)Nc2c(C=O)c(O)c3c4c(c(C)c(O)c3c2O)OC(C)(O/C=C/C(OC)C(C)C(OC(C)=O)C(C)C(O)C(C)C1O)C4=O (stereo unspecified) | 24.1% | 33.5% | 16.4% | 34.2% | 20.4% | 32.5% |
| O=C(NCCCCCCNC(=O)NCc1ccc(Cl)c(Cl)c1)NCc1ccc(Cl)c(Cl)c1 | 13.6% | 4% | -3.8% | -3.8% | -1.9% | 16.9% |
| CN(C)/C=N/c1nc2ncn(CCOC(=O)c3ccccc3)c2c(=O)[nH]1 | -20.6% | -24.6% | 11.3% | 10.6% | -11.4% | -20.9% |
| CC(=O)Nc1c(F)cc(F)cc1[N+](=O)[O-] | -28.4% | -3.4% | -12.4% | -16.8% | -18.8% | 10.3% |
| O=C(O)CCSSCCCS(=O)O | -26.6% | -3% | 36% | 18.9% | 0.45% | -2.2% |
| CCNCc1ccccc1 | -18.2% | -0.25% | -22.1% | -66.5% | -10.9% | -18.8% |
| O=C(O)CCCCc1ccc2ccccc2c1 | 4% | 15.4% | 16.4% | 29.2% | 5.95% | 26.8% |
| Cc1c(Cl)cccc1NC(=O)Oc1ccccc1Cc1ccccc1 | -0.8% | 43.1% | 40% | -2.7% | 67.5% | 52.2% |
| C/C(=N\Sc1cccc([N+](=O)[O-])c1)c1ccccc1O | 91.2% (active) | 96.5% (active) | 96.2% (active) | 90.8% (active) | 94% (active) | 96% (active) |
| CSc1ccc(NC(=O)Nc2cccc(C(C)=O)c2)cc1 | 2.15% | 31.2% | 10.3% | -17.1% | 43% | 24.8% |
| Cc1c(C2CCC(=O)C2)c2ccccc2n1C (stereo unspecified) | -3.05% | -23.3% | -4.6% | 15.4% | 2.1% | 3.5% |

| SMILES | growth inhibition [1] | growth inhibition [2] | growth inhibition [3] | growth inhibition [4] | growth inhibition [5] | growth inhibition [6] |
| --- | --- | --- | --- | --- | --- | --- |
| O=C(Cc1ccccc1)N[C@@H]1COC(=O)C2CCCN2C(=O)[C@@H]2CCCN2C1=O (stereo partly specified) (PhAc-[dS]-Pro-[ξP]; ester 1-C) | -11.6% | -1.7% | 4.25% | 27.4% | 12.3% | 0.65% |
| CCOc1nc(OCC)c2cnn(C)c2n1 | 6.3% | 1.75% | -3.55% | -28.8% | 7.55% | -3.55% |
| CN(C)CCCNC(=O)CCNC(=O)c1cc(NC(=O)c2cc(NC(=O)c3cc(NC(=O)c4nc(NC(=O)CCCNC(=O)c5cc(NC(=O)c6cc(NC(=O)c7cc(NC(=O)c8nccn8C)cn7C)cn6C)cn5C)cn4C)cn3C)cn2C)cn1C | -17.3% | -31.9% | 23.1% | 28.8% | 15.3% | -46.4% |
| CN(C)CCOC(=O)c1cccc(CCl)c1 | 15.9% | 6.3% | 5.75% | 44.4% | 25.4% | 7.95% |
| Nc1cccc(S(=O)(=O)Nc2c(N)nc(SCC(=O)O)[nH]c2=O)c1 | -15% | -15.8% | -19.7% | -9.3% | 11.9% | 21.6% |
| Nc1ccc(C(=O)Nc2ccc3c(ccc4ccccc43)c2)cc1 | -5.8% | 2.35% | 13.8% | 1.75% | -12.9% | 2.35% |
| CSc1ccc(C(=C=C=C(c2ccc(SC)s2)c2ccc(SC)s2)c2ccc(SC)s2)s1 | 38.7% | -19.8% | 2.85% | -24.2% | -31.9% | -2.1% |
| Cc1ccc(OCC(=O)C2CSc3ccc(Cl)cc32)cc1 (stereo unspecified) | 67.8% | 33% | 26.4% | 70.6% (active) | 75.7% (active) | 73.5% (active) |
| COc1ccc(Cl)cc1C(O)CN1CCCCC1 (stereo unspecified) | -8.35% | -11.9% | -11.2% | -37.5% | 0.45% | -6.3% |
| Cn1nnnc1NN(c1nnnn1C)C1C=CCC=C1 | 6.4% | -6% | 0% | -18% | 1.95% | -10.7% |
| COc1ccc2c(c1)SC1=NNC(=O)CN12 | -21.6% | -27.6% | -9.45% | -39.1% | -12.2% | -22.9% |
| COC1=NO[C@@H]2C=CO[C@H]12 | -8.2% | -13.2% | -5.05% | -18.4% | 8.35% | 9.95% |
| O=C([O-])c1ccc2c(c1)-c1nc-2nc2[n-]c(nc3nc(nc4[n-]c(n1)c1ccc(C(=O)[O-])cc41)-c1ccc(C(=O)[O-])cc1-3)c1ccc(C(=O)[O-])cc21.[Gd+3].[K+] | -12.8% | -11.1% | -11.8% | 23.6% | 18% | -12.1% |
| CCOC(=O)Cn1c(=O)c2nc(SC)sc2n(CC)c1=S | -21.8% | 21.1% | -1.15% | -6.55% | 9.45% | 4% |
| Nc1ccccc1SC1CC(=O)N(c2ccc(I)cc2)C1=O (stereo unspecified) | -6.8% | -15.7% | -7.5% | 13.8% | 9.55% | 2.35% |
| ON=C(C1CCCCC1)C1CCCCC1 | -7.35% | -29.1% | -13% | -37.6% | -18.3% | -32.9% |
| CC(C)(C)OC(=O)c1ccc(NCc2cc(O)ccc2O)cc1 | 87.4% (active) | 89% (active) | 90.8% (active) | 90.3% (active) | 88.5% (active) | 87.1% (active) |
| [N-]=[N+]=Nc1ccc(S(=O)(=O)Oc2cc(OS(=O)(=O)c3ccc(N=[N+]=[N-])cc3)cc(OS(=O)(=O)c3ccc(N=[N+]=[N-])cc3)c2)cc1 | 4% | 16.1% | 10.6% | 8% | -5.9% | 14.1% |
| O=C(O)C(Cc1ccc(O)cc1)NC(=O)C(CSC(c1ccccc1)(c1ccccc1)c1ccccc1)NC(c1ccccc1)(c1ccccc1)c1ccccc1 (stereo unspecified) | 3.75% | 30.9% | 11.5% | -2.35% | -4.55% | 23% |
| CCCNc1nc(C)nc2[nH]c(Cc3ccccc3)c(C)c12 | 12.4% | 11.9% | 21.9% | 0.8% | 14.8% | 27.1% |
